# Measured values: PubChem BioAssay (NCATS)
# Inconclusive results are not listed. A call without a number means that no potency is given here. The source made the active and inactive calls. Calls follow the shape of the dose curve; as a rule, active = well fitted inhibition curve with a large enough effect; inconclusive = small, poorly fitted or top-dose-only effect; inactive = no such curve, though single readings can be large or run the other way.
# Target: Cytochrome P450 3A4 (Homo sapiens) (UniProt P08684)
# Experiment: qHTS Assay for Inhibitors and Substrates of Cytochrome P450 3A4 (AID 884); also: nearly all actives have a fitted effect of over 50% in size
# Conditions: recombinant CYP3A4, Luciferin-PPXE luminescence; series mostly up to 57.1 µM
# Experimental: NIH Molecular Libraries Screening Centers Network [MLSCN]
# NIH Chemical Genomics Center [NCGC]
# The P450 gene superfamily is involved in the metabolism and clearance of xenobiotics. This assay used human CYP3A4 to measure the dealkylation of luciferin-6' phenylpiperazinylyl (Luciferin-PPXE; […]) to luciferin. The luciferin is then measured by luminescence after the addition of a luciferase detection reagent. Luciferin-PPXE concentration in the assay was equal to its KM for CYP3A4. Inhibitors and some substrates limit the production of luciferin, and decrease measured luminescence.
# NCGC Assay Protocol Summary:
# Two uL of enzyme and substrate mix (final concentrations: 20nM CYP3A4, 25uM Luciferin-PPXE, 200mM KPO4) were dispensed into a white, solid bottom 1536-well microtiter plate. 23nL of compound was transferred by a pin tool. The plate was incubated at RT for 10 min. Two uL of an NADPH regeneration solution (Promega supplied reagent) was dispensed and the reaction was allowed to continue for 60 min at RT. Then the reaction was stopped by reconstituted luciferin detection buffer. After another 20 min of incubation the plate was read on the ViewLux (Perkin Elmer) at 60 sec exposure and 2x2 binning. This protocol was carried out with Promega-Glo reagents and further information can be found at http://www.promega.com/tbs/tb325/tb325.pdf. Data were normalized to the to AC100 inhibition (57 uM ketoconazole).
# Keywords: P450, CYP3A4, Luciferase, MLSMR, MLSCN, NIH Roadmap, qHTS, NCGC
# Potency is read from the fitted curve at half-maximal effect.
# Cytochrome P450 3A4 (Homo sapiens), sequence (P08684 whole entry, looked up): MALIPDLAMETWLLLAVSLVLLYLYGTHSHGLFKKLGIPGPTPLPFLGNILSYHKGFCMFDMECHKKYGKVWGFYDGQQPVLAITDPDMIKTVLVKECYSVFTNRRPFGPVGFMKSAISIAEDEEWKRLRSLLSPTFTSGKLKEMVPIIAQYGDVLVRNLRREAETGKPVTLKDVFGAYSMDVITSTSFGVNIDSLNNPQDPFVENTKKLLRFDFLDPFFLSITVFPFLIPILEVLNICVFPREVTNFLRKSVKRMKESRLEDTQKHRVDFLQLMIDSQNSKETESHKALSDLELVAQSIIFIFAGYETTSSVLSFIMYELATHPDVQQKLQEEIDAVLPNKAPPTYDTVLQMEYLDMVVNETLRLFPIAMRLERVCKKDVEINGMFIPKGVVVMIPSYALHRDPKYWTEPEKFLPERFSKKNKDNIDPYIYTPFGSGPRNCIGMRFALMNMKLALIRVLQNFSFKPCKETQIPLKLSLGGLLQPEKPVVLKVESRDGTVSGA
SMILES,Potency,outcome
NC(=O)NC(=O)Cc1ccccc1,inactive,
CC(CN1c2ccccc2Sc2ccccc21)N(C)C (stereo not given),inactive,
Cc1cc(CC(=O)O)n(C)c1C(=O)c1ccc(Cl)cc1,inactive,
CC1(C)[C@@H]2CC[C@@]1(C)C(=O)C2,inactive,
OCC(O)CN1CCN(c2ccccc2)CC1 (stereo not given),inactive,
c1ccc2c(CC3=NCCN3)cccc2c1,inactive,
CC(=O)OCC(=O)[C@@]1(O)CC[C@H]2[C@@H]3CCC4=CC(=O)CC[C@]4(C)[C@H]3C(=O)C[C@@]21C,inactive,
CC1(C)OC(=O)NC1=O,inactive,
CN(C)CCC=C1c2ccccc2CCc2ccccc21,inactive,
OC[C@H]1O[C@@H](O[C@@H]2[C@@H](CO)O[C@](O)(CO)[C@H]2O)[C@H](O)[C@@H](O)[C@H]1O,inactive,
Cc1ccc(C(C)C)cc2c(C)ccc1-2,inactive,
CN(C)CCCN1c2ccccc2CCc2ccccc21,inactive,inactive
C=Cc1c(C)c2cc3[nH]c(cc4nc(cc5nc(cc1[nH]2)C(C)=C5CCC(=O)O)C(CCC(=O)O)=C4C)c(C)c3C=C,inactive,
[Cl][In]([Cl])[Cl],inactive,
CC12CCC(CC1)C(C)(C)O2,inactive,
CCCCCCCCCCCCOS(=O)(=O)O,inactive,
Nc1ccc(S(=O)(=O)NC(=O)c2ccccc2)cc1,inactive,
O=C(O)c1ccccc1O,inactive,
NCC(=O)CCC(=O)O,inactive,
CN(C)CC[C@@H](c1ccc(Cl)cc1)c1ccccn1,inactive,

SMILES,Potency,outcome
O=c1cc[nH]c(=S)[nH]1,inactive,
C#CCN(C)Cc1ccccc1,inactive,
CCn1cc(C(=O)O)c(=O)c2cnc(N3CCNCC3)nc21,inactive,
O=C(Oc1ccccc1C(=O)O)c1ccccc1O,inactive,
Nc1ccc(S(=O)(=O)Nc2nccs2)cc1,inactive,
CCCCCCCCCCCCCCCCCCOCC(O)CO (stereo not given),inactive,
NCCNCCNCCNCCN,inactive,
O=c1cc(CO)occ1O,inactive,
c1ccc(CN(CC2=NCCN2)c2ccccc2)cc1,inactive,
O=C1NS(=O)(=O)c2ccccc21,inactive,
Cc1c(Cl)cccc1Nc1ccccc1C(=O)O,inactive,
CN(C)CCN(Cc1ccccc1)c1ccccn1,inactive,
CC(COc1ccccc1)NC(C)C(O)c1ccc(O)cc1 (stereo not given),inactive,
CN(C)CCOC(C)(c1ccccc1)c1ccccn1 (stereo not given),inactive,
O=C1O[C@H]([C@@H](O)CO)C(O)=C1O,inactive,
O=C(CCCN1CCN(c2ccccn2)CC1)c1ccc(F)cc1,inactive,
NS(=O)(=O)c1cc2c(cc1Cl)NC(CSCc1ccccc1)=NS2(=O)=O,25.1 µM (active),
Nc1ccc(S(=O)(=O)Nc2ccc(Cl)nn2)cc1,inactive,
CCCCOC(=O)c1ccc(O)cc1,inactive,
